The subject of assay [1] is XIP peptide (Xip251-270) binding. Nature of the assay: XIP fragment 251-270 binding compounds – biochemical, small-molecule microarray, fluorescence 635/667 nm, 0.1 µg/mL protein, primary screen (AID 1182). Conditions: fluorescent protein binding, 635 nm, higher = more signal, called active from +8 up or from −8 down.
Assay [2] relates to XIP peptide (Xip251-270). Nature of the assay: compounds binding XIP fragment 251-270 – biochemical, small-molecule microarray, fluorescence 635/667 nm, 0.5 µg/mL protein, primary screen (AID 1183). The following applies: fluorescence 635 nm, higher = more signal.
Assay [3] in a line: blood-stage malaria parasite viability loss – strain 3D7, DAPI fluorescence, 100 nL, primary screen (AID 1184).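 Further: parasites grown inside human red blood cells in medium with human serum.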 The following applies: P. falciparum 3D7 growth, 3 d, higher = more signal.
The target of assay [4] is Homeobox protein Hox-A13 (Mus musculus) (UniProt Q62424). Nature of the assay: disruptors of Hoxa13 oligonucleotide interaction – biochemical, fluorescence polarization, labeled oligonucleotide, primary screen (AID 1185). The following applies: Hoxa13:DNA binding, 15 min, higher = more signal, called active from +8 up or from −8 down.

Results on 20 compounds are retold here after PubChem BioAssay.

Activity calls are given as the source filed them.

Homeobox protein Hox-A13 (Mus musculus), sequence (Q62424 whole entry, looked up): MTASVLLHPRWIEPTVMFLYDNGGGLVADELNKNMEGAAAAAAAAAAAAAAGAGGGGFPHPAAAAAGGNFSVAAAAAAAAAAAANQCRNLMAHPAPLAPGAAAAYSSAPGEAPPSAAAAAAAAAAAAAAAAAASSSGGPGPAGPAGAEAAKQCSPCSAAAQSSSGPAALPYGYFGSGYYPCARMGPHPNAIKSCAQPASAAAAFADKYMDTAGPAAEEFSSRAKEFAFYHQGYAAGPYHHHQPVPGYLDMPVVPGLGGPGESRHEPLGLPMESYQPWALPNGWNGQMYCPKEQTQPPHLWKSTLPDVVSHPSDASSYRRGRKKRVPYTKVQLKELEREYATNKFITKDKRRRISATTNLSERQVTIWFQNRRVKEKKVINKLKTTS

For the compound `CSCC[C@@H]1NC(=O)CC=C[C@@H](C)COC(=O)[C@@H](C)COC1=O`, the composite z-score was -0.082 (inactive) in assay [1] and -0.318 in assay [2]. The z-score in assay [3] was -0.866; in assay [4] it was 0.572 (inactive).

With `CCOC(=O)[C@H](CC(C)C)NC(=O)CCC1CC(OC(=O)NCc2cccc3ccccc23)CC2(CCCC(COC(=O)NCCOc3ccccc3)O2)O1` (stereo not given in full), the figures for the composite z-score in assay [1] and in assay [2] were 0.761 (inactive) and 0.471, respectively. Also, the values for the z-score in assay [3] and in assay [4] were -1.81 and -3.36 (inactive), respectively.

As for `CC(C)=CCCC(C)=CCON=C1C[C@@H](O)[C@@H](O)[C@@H]2[C@@H]3C(=O)N(c4cccc(Oc5ccccc5)c4)C(=O)[C@@H]3CC[C@@H]12`, the composite z-score in assay [1] is 0.188 (inactive); in assay [2], 0.352. For the same compound, the z-score is -1.58 in assay [3] and -3.76 (inactive) in assay [4].

As to `O=C(NN=C1C[C@@H](O)[C@@H](O)[C@@H]2[C@@H]3C(=O)N(C4CCCCC4)C(=O)[C@@H]3CC[C@H]12)OCc1ccccc1`, the composite z-score is -0.142 (inactive) in assay [1] and 0.109 in assay [2]. In addition, the results for the z-score in assay [3] and in assay [4] were -0.0276 and -5.03 (inactive), respectively.

With `CCCCc1nc2c(c3c1C[C@H](C)OC3)CN(CCOc1ccccc1)CC2`, the composite z-score in assay [1] was 1.4 (inactive); in assay [2], 0.566. Besides, the z-score is 0.964 in assay [3] and -4.81 (inactive) in assay [4].

Consider `COC(=O)[C@@H]1CC[C@@H](C)[C@H](c2ccc(Br)cc2)N1`, for which the composite z-score in assay [1] is -0.0456 (inactive); in assay [2] it was 0.0425. Also, the z-score in assay [3] was 0.303; in assay [4] it was -1.98 (inactive).

On to `CC(=O)Nc1ccc([C@@H]2N[C@H](C(=O)O)CC[C@H]2C)cc1`, for which the composite z-score in assay [1] is -0.0813 (inactive); in assay [2], 0.119. Also, the z-score in assay [3] was 0.962; in assay [4] it was -0.107 (inactive).

With `CCN1C(=O)[C@@H]2[C@H]3C(=CC[C@@H]2C1=O)C1(OCCCO1)[C@H]1O[C@H]1[C@H]3O`, the results for the composite z-score in assay [1] and in assay [2] were 0.645 (inactive) and 0.689, respectively. Moreover, the z-score was -1.63 in assay [3] and -10.9 (active) in assay [4].

On to `COC(=O)[C@@H]1CC[C@H](C)[C@@H](c2ccc(C)cc2)N1C(=O)c1ccc(C=NOCC[C@@H]2C=C[C@H](OC(C)=O)[C@@H](COC(C)=O)O2)cc1`, for which the composite z-score was -0.425 (inactive) in assay [1] and 0.484 in assay [2]. Moreover, the z-score is -0.316 in assay [3] and -5.26 (inactive) in assay [4].

In the case of `CCO[C@H](c1cc(OC)cc([N+](=O)[O-])c1OC)[C@H](C)C=CCC(=O)OC`, the composite z-score in assay [1] was -0.128 (inactive); in assay [2] it was 0.325. In addition, the z-score was -0.0866 in assay [3] and -0.64 (inactive) in assay [4].

With `CCOC(=O)C1=NO[C@@]2(C=C(Br)C3(OCCCO3)[C@H]3O[C@H]32)C1`, the composite z-score in assay [1] is 2.67 (inactive); in assay [2], 0.512. The z-score is 0.522 in assay [3] and 0.14 (inactive) in assay [4].

Turning to `O=c1n(Cc2cc3c(cc2Cl)OCO3)c(=O)n2n1CC[C@@H]1C(=NOC[C@@H](O)COCc3ccco3)[C@H]3O[C@H]3[C@@H](O)[C@@H]12`, the composite z-score is -0.45 (inactive) in assay [1] and 0.108 in assay [2]. Further, the z-score in assay [3] is -0.181; in assay [4], -0.786 (inactive).

For `COC(=O)CC=C[C@@H](C)[C@@H]1C=C[C@H](O)[C@@H](CO)O1`, the figures for the composite z-score in assay [1] and in assay [2] were 0.0118 (inactive) and -0.518, respectively. Further, the z-score is 0.247 in assay [3] and -0.235 (inactive) in assay [4].

In the case of `O=C1C=C[C@@H](O)[C@@H]2[C@@H]3C(=O)N(C[C@@H]4CCCO4)C(=O)[C@@H]3CC[C@@H]12`, the composite z-score in assay [1] was 0.179 (inactive); in assay [2], 0.119. The z-score in assay [3] was 0.0136; in assay [4], 0.112 (inactive).

For `C[C@@H](c1ccccc1)N1C(=O)[C@H]2[C@H]3[C@H](O)[C@H](O)CC(=NO[C@@H]4O[C@H](CO)[C@@H](O)[C@H](O)[C@H]4O)[C@@H]3CC[C@H]2C1=O`, the composite z-score in assay [1] was -0.0769 (inactive); in assay [2] it was 0.438. Moreover, the z-score in assay [3] is -2.33; in assay [4], 0.174 (inactive).

Turning to `CCCNC(=O)OC[C@H]1O[C@H](c2ccccc2)C=C[C@@H]1Oc1ccc(OC)cc1`, the values for the composite z-score in assay [1] and in assay [2] were -0.174 (inactive) and 0.631, respectively. Further, the z-score in assay [3] was 0.284; in assay [4] it was -1.63 (inactive).

On to `CO[C@H]1COC(=O)CCC[C@@H](C)[C@H](OC)COC(=O)[C@@H]2CCCN2C(=O)CC=C[C@@H]1C`, for which the composite z-score in assay [1] was 0.0072 (inactive); in assay [2], 0.497. The z-score in assay [3] was -0.74; in assay [4], -0.0208 (inactive).

Take `C#CCCCON=C1C[C@@H](O)[C@@H](O)[C@@H]2[C@@H]3C(=O)N(CCC(=O)OCC)C(=O)[C@@H]3CC[C@H]12`: the figures for the composite z-score in assay [1] and in assay [2] were 0.768 (inactive) and 0.493, respectively. For the same compound, the z-score in assay [3] is -0.206; in assay [4] it was 1.24 (inactive).

For the compound `CC[C@@H](c1ccccc1)n1c(=O)n2n(c1=O)[C@H]1[C@H](O)[C@@H]3O[C@@H]3C(=O)[C@H]1CC2`, the composite z-score in assay [1] was -0.144 (inactive); in assay [2] it was 0.0999. The z-score in assay [3] was -1.22; in assay [4], -1.59 (inactive).

Turning to `CCOC(=O)NN=C1C[C@@H](O)[C@@H](O)[C@@H]2[C@@H]3C(=O)N(c4ccc(F)cc4F)C(=O)[C@@H]3CC[C@@H]12`, the composite z-score in assay [1] is 0.015 (inactive); in assay [2], -0.0246. In addition, the z-score was -0.404 in assay [3] and -1.23 (inactive) in assay [4].
